{"source": "PubChem BioAssay (Tox21)", "key": {"[1]": {"molecular_target": "Thyrotropin receptor (Homo sapiens) (UniProt P16473)", "sequence (P16473 whole entry, looked up)": "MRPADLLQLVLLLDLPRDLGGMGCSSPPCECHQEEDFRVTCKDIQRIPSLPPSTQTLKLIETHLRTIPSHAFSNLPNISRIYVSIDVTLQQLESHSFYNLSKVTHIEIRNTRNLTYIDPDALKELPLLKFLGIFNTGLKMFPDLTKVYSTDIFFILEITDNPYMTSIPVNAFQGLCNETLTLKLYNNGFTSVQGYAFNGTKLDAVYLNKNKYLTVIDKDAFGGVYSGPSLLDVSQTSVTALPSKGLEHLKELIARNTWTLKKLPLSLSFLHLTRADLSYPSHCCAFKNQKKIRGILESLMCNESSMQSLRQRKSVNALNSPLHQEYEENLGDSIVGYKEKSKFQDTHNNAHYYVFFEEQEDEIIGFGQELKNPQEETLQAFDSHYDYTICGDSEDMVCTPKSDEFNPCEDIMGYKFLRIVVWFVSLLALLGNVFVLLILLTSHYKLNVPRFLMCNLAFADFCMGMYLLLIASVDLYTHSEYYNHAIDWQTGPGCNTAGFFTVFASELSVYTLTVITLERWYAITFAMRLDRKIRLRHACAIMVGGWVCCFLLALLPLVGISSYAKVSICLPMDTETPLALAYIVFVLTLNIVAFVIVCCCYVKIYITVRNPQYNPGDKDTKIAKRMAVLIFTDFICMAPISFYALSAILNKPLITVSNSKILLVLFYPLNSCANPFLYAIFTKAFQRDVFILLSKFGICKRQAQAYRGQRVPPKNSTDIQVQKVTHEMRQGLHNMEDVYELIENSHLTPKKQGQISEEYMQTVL", "experiment": "qHTS assay to identify small molecule antagonists of the thyroid stimulating hormone receptor (TSHR) signaling pathway (AID 1259385; calls by dose curve; further: nearly all actives have a fitted effect of over 20% in size; further: potency means the concentration at half of the fitted maximal effect)", "how_it_was_run": "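Antagonist mode: compound-treated TSHR-expressing HEK293 cells were stimulated with 1.5 ng/mL TSH (final) in presence of Ro20-1724 for 30 min at RT. HTRF cAMP detection after 1 h; each compound tested at 15 concentrations, triplicate.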"}, "[2]": {"molecular_target": "Progesterone receptor (Homo sapiens) (UniProt P06401)", "sequence (P06401 whole entry, looked up)": "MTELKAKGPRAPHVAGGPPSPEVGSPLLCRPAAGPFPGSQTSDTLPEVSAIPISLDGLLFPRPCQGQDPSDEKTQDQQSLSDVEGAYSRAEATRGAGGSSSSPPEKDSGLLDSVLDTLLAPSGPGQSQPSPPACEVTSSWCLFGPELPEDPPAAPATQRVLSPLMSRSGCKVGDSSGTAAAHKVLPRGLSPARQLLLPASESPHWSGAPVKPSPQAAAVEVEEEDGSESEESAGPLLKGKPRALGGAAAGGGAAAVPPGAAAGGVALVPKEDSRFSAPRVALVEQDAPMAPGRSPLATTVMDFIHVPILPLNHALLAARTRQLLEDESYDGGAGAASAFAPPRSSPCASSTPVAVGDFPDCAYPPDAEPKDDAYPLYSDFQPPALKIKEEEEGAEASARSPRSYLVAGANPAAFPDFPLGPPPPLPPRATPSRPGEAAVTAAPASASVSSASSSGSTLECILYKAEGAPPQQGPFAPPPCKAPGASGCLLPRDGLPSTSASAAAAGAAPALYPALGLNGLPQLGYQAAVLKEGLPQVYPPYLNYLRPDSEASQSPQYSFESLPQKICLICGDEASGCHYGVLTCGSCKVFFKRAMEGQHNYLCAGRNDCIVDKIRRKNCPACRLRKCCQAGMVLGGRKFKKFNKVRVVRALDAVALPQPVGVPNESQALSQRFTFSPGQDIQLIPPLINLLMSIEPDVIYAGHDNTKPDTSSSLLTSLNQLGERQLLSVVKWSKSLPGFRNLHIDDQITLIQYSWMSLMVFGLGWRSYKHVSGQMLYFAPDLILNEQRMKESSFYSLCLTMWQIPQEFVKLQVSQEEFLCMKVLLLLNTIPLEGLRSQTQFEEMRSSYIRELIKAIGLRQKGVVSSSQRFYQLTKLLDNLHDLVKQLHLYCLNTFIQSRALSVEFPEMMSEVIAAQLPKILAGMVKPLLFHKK", "experiment": "qHTS assay to identify small molecule agonists of the progesterone receptor (PR) signaling pathway (AID 1346784; calls by dose curve; further: nearly all actives have a fitted effect of over 30% in size; further: potency means the concentration at half of the fitted maximal effect)", "how_it_was_run": "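The screen uses PR-UAS-bla HEK 293T cells in charcoal-stripped serum (2%). Compounds are applied for 16 hr at 37C after a 6 hr pre-incubation, and reporter activity is detected with a FRET beta-lactamase substrate after 2 hr at room temperature.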"}, "[3]": {"molecular_target": "Progesterone receptor (Homo sapiens) (UniProt P06401)", "experiment": "qHTS assay to identify small molecule antagonists of the progesterone receptor (PR) signaling pathway (AID 1346795; active means well fitted inhibition curve with a large enough effect in the signal ratio in the repeat runs, not every such curve was filed as active; the % refers to the signal ratio; further: potency means the concentration at half of the fitted maximal effect)", "how_it_was_run": "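After 6 hr plating at 37C in 2% stripped-serum medium, PR-UAS-bla HEK293T cells got compounds, then 1 nM R5020. Sixteen hours later, LiveBLAzer substrate was applied for 2 hr at room temperature and fluorescence was recorded.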"}, "[4]": {"experiment": "qHTS assay to identify small molecule antagonists of the progesterone receptor (PR) signaling pathway - cell viability counter screen (AID 1346798); further: nearly all actives have a fitted effect of over 50% in size; further: potency means the concentration at half of the fitted maximal effect", "how_it_was_run": "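Viability was determined by ATP-based luminescence (CellTiter-Glo) in PR-UAS-bla HEK293T cells cultured in 2% charcoal-stripped serum and incubated 16 hr with compounds under R5020 stimulation.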"}, "[5]": {"experiment": "qHTS assay to identify small molecule agonists of the progesterone receptor (PR) signaling pathway - cell viability counter screen (AID 1346799; calls by dose curve; further: nearly all actives have a fitted effect of over 45% in size)", "how_it_was_run": "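Viability was scored by ATP luminescence (CellTiter-Glo, 30 min, room temperature) in the same wells used for the reporter readout, after 16 hr compound exposure of PR-UAS-bla HEK293T cells.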"}, "[6]": {"experiment": "qHTS assay to identify small molecule antagonists of the TGF-beta/Smad signaling pathway - cell viability counter screen (AID 1346824); further: nearly all actives have a fitted effect of over 50% in size", "how_it_was_run": "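Cytotoxicity counter-screen run in the same wells as the beta-lactamase Smad reporter read: CellTiter-Glo luminescence after 30 min at room temperature. HEK 293T SBE-bla cells had 5 hr compound exposure at 37 C with TGF-beta1 (0.25 ng/mL stock).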"}, "[7]": {"experiment": "qHTS assay to identify small molecule agonists of the TGF-beta/Smad signaling pathway - cell viability counter screen (AID 1346829); further: top concentration of the series differs between compounds; nearly all actives have a fitted effect of over 45% in size", "how_it_was_run": "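HEK 293T SBE-bla line, 5 hr compound exposure at 37 C, multiplexed CellTiter-Glo viability read by luminescence.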"}, "[8]": {"experiment": "qHTS assay to identify small molecule agonists of the TGF-beta/Smad signaling pathway (AID 1346859; active means well fitted activation curve with a large enough effect in the signal ratio in the repeat runs, not every such curve was filed as active; the % refers to the signal ratio; further: series mostly up to about 77 µM)", "how_it_was_run": "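Dual-wavelength fluorescence (460/530 nm emission) quantified beta-lactamase expression under the Smad binding element in HEK 293T cells following 5 hr compound treatment at 37 C.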"}, "[9]": {"molecular_target": "Thyrotropin-releasing hormone receptor (Homo sapiens) (UniProt P34981)", "sequence (P34981 whole entry, looked up)": "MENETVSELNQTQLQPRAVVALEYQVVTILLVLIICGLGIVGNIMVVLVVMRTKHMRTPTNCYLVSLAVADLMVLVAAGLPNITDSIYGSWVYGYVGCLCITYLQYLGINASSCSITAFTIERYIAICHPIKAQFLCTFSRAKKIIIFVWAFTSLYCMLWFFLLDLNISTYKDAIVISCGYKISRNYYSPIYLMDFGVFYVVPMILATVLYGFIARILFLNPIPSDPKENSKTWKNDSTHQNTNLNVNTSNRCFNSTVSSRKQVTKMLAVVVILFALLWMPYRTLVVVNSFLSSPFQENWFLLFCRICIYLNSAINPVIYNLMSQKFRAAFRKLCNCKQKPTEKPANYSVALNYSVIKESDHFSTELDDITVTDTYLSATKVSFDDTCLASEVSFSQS", "experiment": "qHTS assay to identify small molecule antagonists of the thyrotropin-releasing hormone receptor (TRHR) signaling pathway (AID 1346877; active means well fitted inhibition curve with a large enough effect in the repeat runs, not every such curve was filed as active; further: series mostly up to about 51 µM)", "how_it_was_run": "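Overnight-plated (18 h, 37 °C) HEK293 cells expressing TRHR were dye-loaded 2 h, treated with compound, then stimulated with TRH at 1 nM final. Fluorescence intensity was captured every second for 3 min.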"}, "[10]": {"molecular_target": "Thyrotropin-releasing hormone receptor (Homo sapiens) (UniProt P34981)", "experiment": "qHTS assay to identify small molecule agonists of the thyrotropin-releasing hormone receptor (TRHR) signaling pathway (AID 1346891; calls by dose curve; further: series mostly up to about 58 µM)", "how_it_was_run": "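Kinetic fluorescence (3 min, 1 s intervals) reported intracellular calcium after compound transfer onto TRHR-Hek293 cells pre-loaded with dye for 2 h at 37 °C.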"}, "[11]": {"experiment": "Human pregnane X receptor (PXR) small molecule agonists, qHTS cell viability counter screen (AID 1346977); further: nearly all actives have a fitted effect of over 50% in size; further: potency means the concentration at half of the fitted maximal effect", "how_it_was_run": "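HepG2 cells stably carrying the PXR-Luc reporter are cultured with 5% charcoal-stripped FBS and treated with compounds for 24hr. CellTiter-Fluor is added at 23hr and fluorescence is read after 1hr.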"}, "[12]": {"experiment": "Caspase-3/7 induction in HepG2 cells by small molecules, qHTS assay (AID 1346978); further: nearly all actives have a fitted effect of over 15% in size; further: potency means the concentration at half of the fitted maximal effect", "how_it_was_run": "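Caspase-3/7 induction was measured by Caspase-Glo 3/7 luminescence (30 min, room temperature) after a 17 hr compound exposure of wild-type HepG2 cells seeded at 2,000 per well and pre-incubated 5 hr.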"}, "[13]": {"experiment": "Caspase-3/7 induction in CHO-K1 cells by small molecules, qHTS cell viability counter screen (AID 1346979); further: nearly all actives have a fitted effect of over 35% in size; further: potency means the concentration at half of the fitted maximal effect", "how_it_was_run": "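Seeding: 1,500 CHO-K1 cells/well. Rest: 5hr, 37C. Treatment: compounds in DMSO, 16hr. Read: CellTiter-Fluor, 1hr, fluorescence.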"}, "[14]": {"experiment": "Caspase-3/7 induction in CHO-K1 cells by small molecules, qHTS assay (AID 1346980); further: nearly all actives have a fitted effect of over 15% in size", "how_it_was_run": "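Luminescent Caspase-Glo 3/7 read (30min, room temperature) quantified apoptosis induction. Cells were wild-type CHO-K1, treated with compound for 17hr at 37 C and 5% CO2.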"}, "[15]": {"experiment": "Caspase-3/7 induction in HepG2 cells by small molecules, qHTS cell viability counter screen (AID 1346981); further: nearly all actives have a fitted effect of over 30% in size; further: potency means the concentration at half of the fitted maximal effect", "how_it_was_run": "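Treatment of HepG2 cells with DMSO-delivered compounds ran 16 hr at 37 C following a 5-hr pre-incubation of 2,000 cells/well. CellTiter-Fluor fluorescence, read after 1 hr, served as the viability measure in a qHTS format.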"}, "[16]": {"molecular_target": "Nuclear receptor subfamily 1 group I member 2 (Homo sapiens) (UniProt O75469)", "sequence (O75469 whole entry, looked up)": "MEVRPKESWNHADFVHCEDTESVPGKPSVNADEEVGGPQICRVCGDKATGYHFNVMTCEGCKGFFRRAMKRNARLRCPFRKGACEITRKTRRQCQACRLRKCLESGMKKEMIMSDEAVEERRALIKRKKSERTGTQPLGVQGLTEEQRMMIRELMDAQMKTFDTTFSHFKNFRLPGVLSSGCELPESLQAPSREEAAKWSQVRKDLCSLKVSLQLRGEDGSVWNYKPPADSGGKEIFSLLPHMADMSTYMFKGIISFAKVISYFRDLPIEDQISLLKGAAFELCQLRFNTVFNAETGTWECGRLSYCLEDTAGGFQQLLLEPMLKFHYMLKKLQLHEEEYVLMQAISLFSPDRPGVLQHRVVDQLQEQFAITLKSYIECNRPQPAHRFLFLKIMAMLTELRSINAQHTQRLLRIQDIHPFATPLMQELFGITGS", "experiment": "Human pregnane X receptor (PXR) small molecule agonists, qHTS assay (AID 1346982); further: nearly all actives have a fitted effect of over 35% in size; further: potency means the concentration at half of the fitted maximal effect", "how_it_was_run": "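Stable HepG2 line reporting PXR-mediated CYP3A4 expression via luciferase. Treatment: 24 hr with compounds in DMSO at 37 C. Detection: ONE-Glo luminescence.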"}}, "note": "Values without a mark were called inactive. Results filed as inconclusive are left out. Where a call stands in place of a potency, no number is given. Active and inactive are the calls of the source. Unless noted, the call rests on the fitted dose curve; in most records, active means well fitted curve in the direction sought with a large enough effect in the repeat runs; inconclusive means weak or mixed curves; inactive means no such curve, though single readings can be large; an effect the other way counts as inactive or inconclusive.", "data": [{"compound": "CC(C)COC(=O)COc1cc(Cl)c(Cl)cc1Cl", "values": [{"measurement": "Potency", "setting": "[1]", "result": "inactive"}, {"measurement": "Potency", "setting": "[2]", "result": "inactive"}, {"measurement": "Potency", "setting": "[3]", "result": "inactive"}, {"measurement": "Potency", "setting": "[4]", "result": "inactive"}, {"measurement": "Potency", "setting": "[5]", "result": "inactive"}, {"measurement": "outcome", "setting": "[6]", "result": "inactive"}, {"measurement": "Potency", "setting": "[7]", "result": "inactive"}, {"measurement": "Potency", "setting": "[8]", "result": "inactive"}, {"measurement": "outcome", "setting": "[9]", "result": "inactive"}, {"measurement": "outcome", "setting": "[10]", "result": "inactive"}, {"measurement": "Potency", "setting": "[11]", "result": "inactive"}, {"measurement": "Potency", "setting": "[12]", "result": "inactive"}, {"measurement": "Potency", "setting": "[13]", "result": "inactive"}, {"measurement": "outcome", "setting": "[14]", "result": "inactive"}, {"measurement": "Potency", "setting": "[15]", "result": "inactive"}]}, {"compound": "Cc1ccc2c(c1[N+](=O)[O-])C(=O)c1ccccc1C2=O", "values": [{"measurement": "Potency", "setting": "[1]", "result": "inactive"}, {"measurement": "Potency", "setting": "[3]", "result": "inactive"}, {"measurement": "Potency", "setting": "[4]", "result": "inactive"}, {"measurement": "Potency", "setting": "[5]", "result": "inactive"}, {"measurement": "Potency", "setting": "[7]", "result": "inactive"}, {"measurement": "Potency", "setting": "[8]", "result": "inactive"}, {"measurement": "Potency", "setting": "[11]", "result": "3.78 µM (active)"}, {"measurement": "Potency", "setting": "[12]", "result": "5.99 µM (active)"}, {"measurement": "outcome", "setting": "[14]", "result": "inactive"}, {"measurement": "Potency", "setting": "[15]", "result": "3 µM (active)"}, {"measurement": "Potency", "setting": "[16]", "result": "1.9 µM (active)"}]}, {"compound": "C=C(C)c1ccccc1", "values": [{"measurement": "Potency", "setting": "[1]", "result": "inactive"}, {"measurement": "Potency", "setting": "[2]", "result": "15.4 µM (active)"}, {"measurement": "Potency", "setting": "[3]", "result": "inactive"}, {"measurement": "Potency", "setting": "[4]", "result": "inactive"}, {"measurement": "outcome", "setting": "[6]", "result": "inactive"}, {"measurement": "Potency", "setting": "[8]", "result": "inactive"}, {"measurement": "outcome", "setting": "[9]", "result": "inactive"}, {"measurement": "Potency", "setting": "[11]", "result": "inactive"}, {"measurement": "Potency", "setting": "[12]", "result": "inactive"}, {"measurement": "outcome", "setting": "[14]", "result": "inactive"}, {"measurement": "Potency", "setting": "[15]", "result": "inactive"}, {"measurement": "Potency", "setting": "[16]", "result": "inactive"}]}, {"compound": "CO[C@@H]1[C@@H](OC)[C@H](C)[C@@](O)(CC(=O)O)O[C@H]1[C@H](C)[C@H]1O[C@@]2(CC[C@@](C)([C@H]3CC[C@@](C)([C@@H]4O[C@@H]([C@H]5O[C@](C)(O)[C@H](C)C[C@@H]5C)C[C@@H]4OC4C[C@H](OC)[C@@H](OC)[C@H](C)O4)O3)O2)C[C@H](O)[C@H]1C", "note": "(stereo not given in full)", "values": [{"measurement": "Potency", "setting": "[1]", "result": "18.8 µM (active)"}, {"measurement": "Potency", "setting": "[3]", "result": "10.6 µM (active)"}, {"measurement": "Potency", "setting": "[4]", "result": "18.8 µM (active)"}, {"measurement": "Potency", "setting": "[7]", "result": "inactive"}, {"measurement": "Potency", "setting": "[8]", "result": "inactive"}, {"measurement": "outcome", "setting": "[9]", "result": "inactive"}, {"measurement": "outcome", "setting": "[10]", "result": "inactive"}, {"measurement": "Potency", "setting": "[11]", "result": "3.35 µM (active)"}, {"measurement": "Potency", "setting": "[12]", "result": "inactive"}, {"measurement": "Potency", "setting": "[13]", "result": "1.33 µM (active)"}, {"measurement": "outcome", "setting": "[14]", "result": "inactive"}, {"measurement": "Potency", "setting": "[15]", "result": "3.76 µM (active)"}]}]}
